Potency and outcome data for 32 compounds are collected here from PubChem BioAssay (NCATS).

Assay [1] deals with MCC-13. The experiment in a line: qHTS assay to identify novel small-molecules to repurpose for Merkel cell carcinoma treatment (AID 1296009). Also: nearly all actives have a fitted effect of over 60% in size. The conditions noted are these: MCC and control cell lines, CellTiter-Glo viability, 72 h; series mostly up to 46 µM. A digest of the protocol: (§1)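 CellTiter-Glo luminescence after 72 hr compound exposure at 37 degree celsius gave cell viability. Libraries NPC and MIPE were run as 8- and 11-point dose responses; RLUs normalized to DMSO (negative) and no-cell (cytotoxicity) controls.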
(In general: In qHTS, concentration-response curves come from the screen itself.)

In assay [2] the test system is MCC-26. The description is as above. The conditions noted are these: MCC and control cell lines, CellTiter-Glo viability, 72 h; series mostly up to 46 µM. A digest of the protocol:
as §1
(In ATP-based viability assays light output follows the ATP content of the culture.)

For assay [3], the system named is MKL-1. The assay is described as above. To be noted: MCC and control cell lines, CellTiter-Glo viability, 72 h; series mostly up to 46 µM. A digest of the protocol:
as §1

Assay [4] has as its system MKL-2. The assay is described as above. To be noted: MCC and control cell lines, CellTiter-Glo viability, 72 h; series mostly up to 46 µM. A digest of the protocol:
as §1

Assay [5] relates to NIH3T3. The description is as above. The conditions noted are these: MCC and control cell lines, CellTiter-Glo viability, 72 h. In outline:
as §1

Assay [6] has as its system UISO. The description is as above. The conditions noted are these: MCC and control cell lines, CellTiter-Glo viability, 72 h; series mostly up to 46 µM. In outline: as §1
The test system of assay [7] is WaGa. The assay is described as above. The conditions noted are these: MCC and control cell lines, CellTiter-Glo viability, 72 h; series mostly up to 46 µM. In outline: as §1
For assay [8], the system named is C33A. The experiment in a line: Primary qHTS to identify gynecologic anti-cancer compounds using libraries of approved drugs and bioactive compounds (AID 1345084). Also: nearly all actives have a fitted effect of over 55% in size. The conditions noted are these: Gynecologic cancer cell panel viability, ATPlite luminescence, 48 h; series mostly up to 57.5 µM. A digest of the protocol:
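Five-point cytotoxicity, 48 h drug exposure at 37 C, 5% CO2, on cells seeded 16 h beforehand. ATP content read by ATPlite luminescence.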

The test system of assay [9] is HEK293T. The assay can be described thus: qHTS assay to identify novel small-molecules to repurpose for Merkel cell carcinoma treatment (AID 1296009). Also: nearly all actives have a fitted effect of over 60% in size. The conditions noted are these: MCC and control cell lines, CellTiter-Glo viability, 72 h; at 44.8 µM (top of the series). A digest of the protocol: as §1
The test system of assay [10] is HACAT. The assay is described as above. The conditions noted are these: MCC and control cell lines, CellTiter-Glo viability, 72 h; at 44.8 µM (top of the series) unless noted. A digest of the protocol:
as §1

Where [11] appears, read: at 44.8 µM (top of the series) unless noted.

Values joined by “and” are separate entries in the source; they are usually repeats but may differ in a detail not shown here. Equal values may be shown once. Results filed as inconclusive are left out. Some compounds were tested as several samples or in several runs, with calls that do not always agree. Active and inactive are the calls of the source. Calls follow the shape of the dose curve; as a rule, active = well fitted curve in the direction sought with a large enough effect; inconclusive = small, poorly fitted or top-dose-only effect, or another doubt; inactive = no such curve, though single readings can be large; an effect the other way counts as inactive or inconclusive.
Potency is read from the fitted curve at half-maximal effect.

As to `Cn1cc(C2=C(c3cn(C4CCN(Cc5ccccn5)CC4)c4ccccc34)C(=O)NC2=O)c2ccccc21`, the Potency result in [1], in assay [2], in assay [3], in assay [4], in assay [6] and in assay [7] was “inactive” in each case. The Potency result in [8] was “inactive”. Besides, the compound was classed as inactive in [5] (setting [11]).
As for `CCOP(=S)(OCC)Oc1cc(C)nc(C(C)C)n1`, the compound was called inactive in assay [9]. For the same compound, the Potency entry in assay [1], in [2], in assay [3], in assay [4], in [6] and in [7] was “inactive” in each case. In [8], the Potency result is “inactive”.
For the compound `COc1ccc2c(c1OC)CN1CCc3cc4c(cc3C1C2)OCO4` (centres undefined), in [10], the result was inactive. For the same compound, the Potency entry in [1] and in assay [2] was “inactive” throughout. The Potency in [3] is 11.9 µM (active); in assay [4] it was 20.9 µM (active); in [7] it was 16.6 µM (active).
For `O=c1oc2ccccc2c(O)c1C(CC(O)c1ccc(-c2ccc(Br)cc2)cc1)c1ccccc1` (centres undefined), the compound was called inactive in assay [9]. Also, the Potency entry in [1], in [2], in [3], in assay [4], in assay [6] and in [7] was “inactive” in each case. The Potency result in [8] was “inactive”.
On to `c1ccc(C2CC2)c(OCC2=NCCN2)c1`, for which the call in assay [10] was inactive. In addition, the Potency result in assay [1], in assay [2], in assay [3], in [4], in assay [6] and in assay [7] was “inactive” throughout. In addition, the Potency entry in [8] was “inactive”.
With `CC[C@@H](CO)NC(=O)[C@@H]1C=C2c3cccc4[nH]cc(c34)C[C@H]2N(C)C1`, the Potency entry in assay [1], in [2], in [3], in [4], in assay [6] and in assay [7] was “inactive” each time. The Potency result in [8] is “inactive”.
In the case of `Cc1ncc(CNC(=O)N(CCCl)N=O)c(N)n1`, the Potency entry in assay [1], in assay [2], in assay [3], in [4], in assay [6] and in [7] was “inactive” each time. The Potency result in assay [8] is “inactive”.
With `Oc1ccc(Cl)cc1Cc1ccccc1`, the Potency result in assay [1], in assay [2], in assay [3] and in [8] was “inactive” each time. Further, the Potency is 21.9 µM (active) in [4] and 34.7 µM (active) in assay [6].
For the compound `CNC(=O)N1N=C(c2ccc(N)cc2)c2cc3c(cc2CC1C)OCO3` (centres undefined), the Potency entry in assay [3] and in [8] was “inactive” each time. Besides, the figures for the Potency in assay [4] and in assay [7] were 7.43 µM (active) and 16.6 µM (active), respectively.
`COc1ccc(Cc2nccc3cc(OC)c(OC)cc23)cc1OC`: the Potency entry in assay [1], in assay [2], in assay [3], in [4], in assay [6] and in assay [7] was “inactive” in each case.
On to `C[C@]12CC[C@H]3[C@@H](CCC4=CC(=O)CC[C@@H]43)[C@@H]1CC[C@@H]2OC(=O)CCc1ccccc1`, for which the Potency result in assay [1], in assay [2], in assay [3], in [4], in assay [6] and in [7] was “inactive” throughout. Besides, in assay [8], the Potency result was “inactive”.
Turning to `O=C1NCN(c2ccccc2)C12CCN(CC1COc3ccccc3O1)CC2` (centres undefined), the Potency entry in assay [1], in assay [2], in assay [3], in [4], in assay [6] and in [7] was “inactive” in each case. Moreover, the Potency entry in [8] is “inactive”.
Regarding `C[C@@H]1[C@@H](C(=O)C[C@H]2O[C@@H]3O[C@]4(C)CC[C@@H]5[C@H](C)CC[C@@H]([C@H]2C)[C@@]35OO4)O[C@@H]2O[C@]3(C)CC[C@H]4[C@H](C)CC[C@@H]1[C@@]24OO3`, the Potency result in assay [2] was “inactive”. In addition, the Potency is 14.8 µM (active) in assay [3], 0.662 µM (active) in assay [4], 0.372 µM (active) in assay [6] and 2.64 µM (active) in [7].
In the case of `C[C@@H]1O[C@@H](O[C@H]2C[C@@H](O)[C@]3(CO)[C@H]4[C@H](O)C[C@]5(C)[C@@H](C6=CC(=O)OC6)CC[C@]5(O)[C@@H]4CC[C@]3(O)C2)[C@H](O)[C@H](O)[C@H]1O`, the Potency in assay [2] is 235 nM (active); in [3], 148 nM (active) and 119 nM (active); in assay [4], 0.118 µM (active); in [6] it was 83.3 nM (active) and 59.6 nM (active); in [7], 66.2 nM (active) and 59.6 nM (active); in assay [8] it was 100 nM (active) and 126 nM (active). The result in assay [5] (at 17.4 µM (top of the series)) and in assay [5] (at 44.8 µM (top of the series)) was inactive.
As for `c1ccc2c(c1)OCC(C1=NCCN1)O2` (centres undefined), the figures for the Potency in assay [3] and in [4] were 26.6 µM (active) and 5.96 µM (active), respectively.
As to `C=C1C[C@@H]2[C@H](CC[C@]3(C)C(=O)CC[C@@H]23)[C@@]2(C)C=CC(=O)C=C12`, the Potency entry in [1], in assay [2], in assay [6] and in assay [8] was “inactive” in each case. In addition, the Potency in [4] was 13.3 µM (active).
For the compound `NN=C(N)N`, the Potency result in assay [1], in assay [2], in [3], in assay [4], in [6] and in assay [7] was “inactive” in each case. The Potency result in assay [8] is “inactive”.
On to `Oc1cc(Cl)ccc1Oc1ccc(Cl)cc1Cl`, for which the Potency in [1] is 44.2 µM (active) and inactive; in assay [4] it was 24.8 µM (active); in assay [6] it was 44.2 µM (active); in assay [7], 55.6 µM (active); in assay [8] it was 28.2 µM (active) and inactive. Moreover, in assay [2], the Potency entry was “inactive”.
With `CN1C[C@H](CNC(=O)OCc2ccccc2)C[C@@H]2c3cccc4c3c(cn4C)C[C@H]21`, the Potency result in [1], in assay [2] and in assay [8] was “inactive” each time.
`Oc1cccc2cccnc12`: the Potency result in assay [1] and in assay [8] was “inactive” each time. Further, the Potency in assay [2] was 21.7 µM (active) and inactive; in [3], 12.2 µM (active) and inactive; in [4], 4.86 µM (active) and inactive; in [6] it was 10.9 µM (active) and inactive; in assay [7], 38.6 µM (active) and inactive.
For the compound `CO[C@]12CC[C@@]3(C[C@@H]1[C@](C)(O)C(C)(C)C)[C@@H]1Cc4ccc(O)c5c4[C@@]3(CCN1CC1CC1)[C@H]2O5`, the results for the Potency in [1], in [4] and in assay [6] were 53.9 µM (active), 34 µM (active) and 24.1 µM (active), respectively.
Consider `CC(=O)[C@H]1CC[C@H]2[C@@H]3CC[C@H]4C[C@H](O)CC[C@]4(C)[C@H]3C(=O)C[C@]12C`, for which the Potency result in [1], in assay [2], in [3], in assay [4], in assay [6] and in assay [7] was “inactive” each time. Further, the Potency entry in assay [8] was “inactive”. For the same compound, in [5] (setting [11]), the call was inactive.
Regarding `CCC1(C2=NCCN2)Cc2ccccc2O1` (centres undefined), the Potency result in assay [1], in assay [2], in assay [3], in [4], in assay [6] and in [7] was “inactive” throughout. For the same compound, in assay [8], the Potency result was “inactive”.
Take `Fc1ccc(C(OCCN2CCN(CCCc3ccccc3)CC2)c2ccc(F)cc2)cc1`: the Potency result in assay [2] is “inactive”. The Potency is 9.44 µM (active) in assay [3]; 23.5 µM (active) and 4.73 µM (active) in [4]; 23.7 µM (active) in [6]; 8.41 µM (active) in [7].
For the compound `Cc1cccc(C)c1NC1=NCCCS1`, the Potency result in assay [1], in assay [2], in assay [3], in assay [4], in [6] and in assay [7] was “inactive” each time. For the same compound, the Potency entry in [8] is “inactive”.
Regarding `CCOC(=O)C1(c2ccccc2)CCN(CCC(C#N)(c2ccccc2)c2ccccc2)CC1`, the Potency result in assay [1], in assay [2], in [3] and in assay [8] was “inactive” throughout.
With `C[C@]12CCC(=O)C(O)=C1CC[C@@H]1[C@@H]2CC[C@]2(C)C(=O)CC[C@@H]12`, the Potency result in [1], in assay [2], in assay [3], in [4], in [6] and in [7] was “inactive” throughout. In addition, the Potency result in assay [8] was “inactive”.
For the compound `CN(C)[C@@H]1C(=O)C(C(N)=O)=C(O)[C@@]2(O)C(=O)C3=C(O)c4c(O)cccc4[C@@](C)(O)[C@H]3C[C@@H]12`, the Potency entry in [1], in assay [2], in assay [3], in [4], in assay [6] and in assay [7] was “inactive” in each case. In assay [8], the Potency result is “inactive”.
Consider `C[C@H]1O[C@@H](O[C@H]2[C@@H](O)C[C@H](O[C@H]3[C@@H](O)C[C@H](O[C@H]4CC[C@@]5(C)[C@H](CC[C@@H]6[C@@H]5CC[C@]5(C)[C@@H](C7=CC(=O)OC7)CC[C@]65O)C4)O[C@@H]3C)O[C@@H]2C)C[C@H](O)[C@@H]1O`, for which the Potency was 42.2 nM (active) in assay [2]; 0.0473 µM (active) in assay [3]; 0.0237 µM (active) in [4]; 0.0211 µM (active) in [7]; 100 nM (active) and 89.1 nM (active) in [8].
On to `Clc1ccc(CCC(Cn2ccnc2)Sc2c(Cl)cccc2Cl)cc1` (centres undefined), for which the Potency result in assay [1], in assay [2], in assay [3] and in [7] was “inactive” each time.
Turning to `CN(C)CCN(C)CCc1ccc(Cl)c(Cl)c1`, the Potency result in [1], in [2], in [3], in assay [4], in assay [6] and in assay [7] was “inactive” in each case.
Consider `C=C(C)[C@H]1Cc2c(ccc3c2O[C@@H]2COc4cc(OC)c(OC)cc4[C@@H]2C3=O)O1`, for which the Potency in assay [8] was 708 nM (active).
